{"source": "the OligoGym collection", "data": [{"biological_target": "TRMT1", "assay": "pooled miR-30 sensor sort-seq; sequence = guide strand", "details": "shRNA", "values": [{"sequence": "TTGTTCTGAAGCAGCCTGCGTC", "sensor-assay potency score (higher = more potent)": -0.663}, {"sequence": "TAGTACAGAGGCACGTCCGGGA", "sensor-assay potency score (higher = more potent)": -0.101}, {"sequence": "TTGAGCTGGACATTCCGGCGTA", "sensor-assay potency score (higher = more potent)": 0.567}, {"sequence": "TCATTGAGCTGGACATTCCGGC", "sensor-assay potency score (higher = more potent)": 0.0258}, {"sequence": "TAGAAGTCAGCGCTGATGCTGA", "sensor-assay potency score (higher = more potent)": -0.13}, {"sequence": "TCGGTGACTGTCGTCTCCTGGA", "sensor-assay potency score (higher = more potent)": -1.21}, {"sequence": "TAGTCTCTGATAGTCGCTCCCG", "sensor-assay potency score (higher = more potent)": -0.643}, {"sequence": "TTTGCGTGTCCTTCTCTCCTGG", "sensor-assay potency score (higher = more potent)": 0.33}, {"sequence": "TCTCTGATAGTCGCTCCCGTTT", "sensor-assay potency score (higher = more potent)": -1.66}, {"sequence": "TCGTTTGCAACCACAGATCTGA", "sensor-assay potency score (higher = more potent)": -0.44}]}, {"biological_target": "TRO", "assay": "pooled miR-30 sensor sort-seq; sequence = guide strand", "details": "shRNA", "values": [{"sequence": "TTGGGTGTGTCCTTGGTCGTTC", "sensor-assay potency score (higher = more potent)": 0.127}, {"sequence": "TACACCACTAAAGCCAGCCGTG", "sensor-assay potency score (higher = more potent)": -1.01}, {"sequence": "TTGAGTGCACTGCCAAAGCTGA", "sensor-assay potency score (higher = more potent)": -0.944}, {"sequence": "TAGTGCTCAGTGTACCACCAAA", "sensor-assay potency score (higher = more potent)": -1.66}, {"sequence": "TTTCATCTTGCTAGTCTCGTGG", "sensor-assay potency score (higher = more potent)": 0.184}, {"sequence": "TTCATCTTGCTAGTCTCGTGGT", "sensor-assay potency score (higher = more potent)": 0.132}, {"sequence": "TTAGTAATAGTCTTTATAGGGG", "sensor-assay potency score (higher = more potent)": -0.72}, {"sequence": "TAGTATTAGATGCACTGCCAAA", "sensor-assay potency score (higher = more potent)": -1.27}, {"sequence": "TTGATGGGGATCTTTGTCTGGT", "sensor-assay potency score (higher = more potent)": -0.592}, {"sequence": "TTGGTCAGCATTTGGAGTCTGG", "sensor-assay potency score (higher = more potent)": 0.322}, {"sequence": "TAAAATGGCCACATCTCGCGGT", "sensor-assay potency score (higher = more potent)": 0.238}, {"sequence": "TTGAGCACACTGCCAAAGCTGG", "sensor-assay potency score (higher = more potent)": -0.914}]}, {"biological_target": "TRPC4", "assay": "pooled miR-30 sensor sort-seq; sequence = guide strand", "details": "shRNA", "values": [{"sequence": "TATTTCTCTCAAGTGGTCCTGC", "sensor-assay potency score (higher = more potent)": 0.27}, {"sequence": "TATACTAGAGTCCTCTTCTTTT", "sensor-assay potency score (higher = more potent)": -1.18}, {"sequence": "TTGAGTAGAACAACCAGAGAGA", "sensor-assay potency score (higher = more potent)": -0.452}, {"sequence": "TAGATGTTGAGTCTGGAGCGTG", "sensor-assay potency score (higher = more potent)": -0.516}, {"sequence": "TATTGTTCCAAAACTTTCTGGC", "sensor-assay potency score (higher = more potent)": 0.627}, {"sequence": "TTCTTTTGCATGTTTCTCCTTT", "sensor-assay potency score (higher = more potent)": 0.299}, {"sequence": "TAACACACATTGTTCACTGAGA", "sensor-assay potency score (higher = more potent)": -0.436}, {"sequence": "TTTGGTATTATAGGAACCGTGT", "sensor-assay potency score (higher = more potent)": -0.294}, {"sequence": "TATGAGACTATTGTCATCTCGG", "sensor-assay potency score (higher = more potent)": 0.182}, {"sequence": "TTCTCTGGAACTTCTCGTCTGA", "sensor-assay potency score (higher = more potent)": -0.126}, {"sequence": "TTGAATGGACACACTCTCTTTC", "sensor-assay potency score (higher = more potent)": -0.228}, {"sequence": "TTGACGAGCAACTTCTTCTGAA", "sensor-assay potency score (higher = more potent)": 0.0812}]}, {"biological_target": "TRPM3", "assay": "pooled miR-30 sensor sort-seq; sequence = guide strand", "details": "shRNA", "values": [{"sequence": "TTGTCTTTCATATTGACCGAAT", "sensor-assay potency score (higher = more potent)": -0.665}, {"sequence": "TAAAATGCTCTTTCTATCCAGG", "sensor-assay potency score (higher = more potent)": -0.366}, {"sequence": "TTATTTTACCATCCTCTCGGGT", "sensor-assay potency score (higher = more potent)": -0.671}, {"sequence": "AATGTCGTCAACCATGTCGTTC", "sensor-assay potency score (higher = more potent)": -1.05}, {"sequence": "TTGTCTTCGAAGTTTCACCTCT", "sensor-assay potency score (higher = more potent)": 0.148}, {"sequence": "TTGTACAATTCCTCTAGTCTGG", "sensor-assay potency score (higher = more potent)": -0.181}]}]}
